# In the library only some 4.6% were active in any assay of this set; here they are far more common.
# hgDAF12 agonist = activates the H. glycines DAF-12 receptor ligand-binding domain | HEK293 GAL4-hgDAF12 UAS-luciferase reporter, agonist luminescence; normalized to butyrate control | activation, % at 6.8 µM | hit rate 1.8% among 370,000 | AID 687014;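 active means activation above a cutoff set at the mean of all screened compounds plus 3 SD, cut at about 10% in these data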
# DAX1 inh-1 = inhibitors of DAX1 repression of SF-1 activated StAR promoter; HEK293T StAR-luciferase reporter, SF-1/DAX-1 repression relief; inhibition, % at 6.8 µM; hit rate 1.1% among 370,000;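 active means inhibition above the mean over all tested compounds plus 3 SD, cut at about 3.6% in these data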;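 further: higher inhibition means more luminescence from relief of DAX-1 repression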
# ssDAF12 agonist = S. stercoralis DAF-12 activation, primary screen; AID 652126; HEK293 ssDAF-12/GRIP1 lit1-tk-luc reporter, luminescence; % of 3 µM dafachronic acid response; activation, % at 6.8 µM; hit rate 1% among 370,000;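 active means activation above the mean over all tested compounds plus 3 SD, cut at about 0.9% in these data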
# DAX1 inh-2 = inhibitors of human orphan nuclear receptor DAX1 (NR0B1) | P51843 | HEK293 Gal4-DAX1 luciferase reporter, luminescence | inhibition, % at 6.75 µM | hit rate 0.99% among 340,000 | AID 504766;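 active means inhibition above the mean over all tested compounds plus 3 SD, cut at about 4.2% in these data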;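 further: inhibition shows as a rise in luminescence from relieved DAX1 repression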
# hcDAF-12 act = H. contortus DAF-12 activation, primary screen. HEK293 hcDAF-12 lit1-tk-luc reporter, luminescence; 0% DMSO, 100% Δ7-dafachronic acid. activation, % at 6.8 µM. hit rate 1.4% among 370,000. AID 652067;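 active means activation above the mean of all tested compounds plus 3 SD, cut at about 5.5% in these data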
# Wee1 stabilizer = blocks degradation of human Wee1 kinase | reporter increase, % at 5 µM | hit rate 1.2% among 220,000 | AID 1321 | HeLa Luc-Wee1K328M stability, luciferase luminescence; 100% = proteasome inhibitor MG132 effect;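 active means activation above the mean of all tested compounds plus 3 SD, set per screening run, cut at about 8.8% in these data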;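 further: cells exposed to compound for 20 h before luminescence read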
# Target sequence (P30291 whole entry K328M): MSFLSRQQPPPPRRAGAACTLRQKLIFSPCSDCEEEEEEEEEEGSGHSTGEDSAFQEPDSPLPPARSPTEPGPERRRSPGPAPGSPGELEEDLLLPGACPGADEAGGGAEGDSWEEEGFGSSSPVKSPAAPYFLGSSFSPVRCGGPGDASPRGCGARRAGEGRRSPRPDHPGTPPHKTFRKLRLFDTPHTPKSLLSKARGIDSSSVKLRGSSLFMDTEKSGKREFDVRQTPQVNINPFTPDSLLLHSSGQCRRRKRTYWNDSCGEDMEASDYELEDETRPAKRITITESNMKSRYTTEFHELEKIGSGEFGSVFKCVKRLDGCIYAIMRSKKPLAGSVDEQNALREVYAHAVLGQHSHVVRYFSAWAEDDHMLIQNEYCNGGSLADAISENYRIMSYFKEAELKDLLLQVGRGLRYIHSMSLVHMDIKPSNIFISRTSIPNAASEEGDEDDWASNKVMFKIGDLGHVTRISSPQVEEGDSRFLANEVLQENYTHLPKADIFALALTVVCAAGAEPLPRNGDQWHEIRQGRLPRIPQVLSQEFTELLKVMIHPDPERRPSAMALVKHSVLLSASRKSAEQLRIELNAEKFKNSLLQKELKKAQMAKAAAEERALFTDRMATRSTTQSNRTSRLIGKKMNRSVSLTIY
# Hits are given with their value; – = inactive; · = no result given.
SMILES,hgDAF12 agonist,DAX1 inh-1,ssDAF12 agonist,DAX1 inh-2,hcDAF-12 act,Wee1 stabilizer
CNC(=O)c1c(Cl)cnn1-c1ccc(C)cc1,12,–,–,–,–,–
COc1ccc(Cc2nc3ccc(C(=O)N4CCCC4)cc3o2)cc1OC,–,–,–,–,–,·
Cc1ccc(-c2nc3c4ccccc4ccn3c2Cc2ccsc2)cc1,–,–,1.4,·,–,·
Cc1onc(-c2ccccc2)c1-c1ccnn1S(=O)(=O)c1ccc(Cl)cc1,–,–,–,–,–,10.0
CCCCOCCCNC(=O)C[C@@H]1C[C@@]2(C(=O)OCC)CCC=C2N(Cc2ccccc2)C1=O,–,–,–,·,–,·
S=C(NCc1ccco1)N1CCN(Cc2ccco2)CC1,–,–,–,–,–,–
Cc1ccc2c(c1)-c1c(cnn1CC(=O)NCCc1cccc(F)c1)CO2,–,–,–,·,–,·
CC1CCC(NC(=O)c2ccc(S(C)(=O)=O)cc2)CC1 (centres undefined),–,–,6.4,–,–,–
O=C(Nc1nc2cc3c(cc2s1)OCCO3)C1=COCCO1,–,–,–,–,–,–
O=C(CSc1cc(Cl)ccc1Cl)NC1CCCC1,–,–,–,5.4,–,·
C/C(=N\NC(=O)c1c[nH]c2ccccc12)c1ccco1,–,–,–,–,5.9,–
CC(Sc1nnc2n1CCCCC2)C(=O)Nc1cccc(S(=O)(=O)N2CCOCC2)c1 (centres undefined),–,–,–,–,–,·
Cc1ccccc1NC(=O)COc1ccc(Br)cc1CNCCCO,–,–,–,5.2,–,–
Cc1ccc2cc3cc(C(=O)N4CCCCC4C)oc3nc2c1 (centres undefined),12,4.2,1.0,–,5.9,–
COC(=O)c1cc(C(C)c2ccccc2O)n2ccccc12 (centres undefined),–,–,–,·,–,·
Cc1cc(NC(=O)c2ccccc2[N+](=O)[O-])ccc1Br,–,–,–,4.8,–,–
Cc1c(C(=O)N(CC(C)C)c2c(N)n(Cc3ccccc3)c(=O)[nH]c2=O)sc2nc3n(c(=O)c12)CCC3,–,–,–,–,–,·
O=C(NC(=S)Nc1ccc(Br)c(Cl)c1)C1CC1,–,–,–,–,5.8,·
COCCn1c(C)cc(C(=O)CSc2nc3ccccc3c(=O)[nH]2)c1C,–,–,–,6.5,–,–
NC(=O)C(CCCCN1CCCCC1)(c1ccccc1)c1ccccc1,–,4.1,–,–,–,·
O=C(/C=C/c1ccc(F)cc1)NCCC1=CCCCC1,–,–,–,–,–,–
CC1CCN(CC(=O)N(C)c2c(N)n(Cc3ccccc3)c(=O)[nH]c2=O)CC1,–,–,–,–,–,·
CC1C(=O)N(Cc2cn(CCC3OCCCO3)nn2)CCS(=O)(=O)N1Cc1ccc(-c2ccncc2)cc1 (centres undefined),–,–,–,–,–,·
CCOC(=O)C1=C(C)C2C3C(=O)N(c4cc(C)ccc4C)C(=O)C3C1(C)C1C(=O)N(c3cc(C)ccc3C)C(=O)C21 (centres undefined),–,–,–,–,–,9.1
O=C(/C=C/c1cccc(F)c1)OCC(=O)N1CCc2ccccc21,–,–,–,–,–,·
SMILES,hgDAF12 agonist,DAX1 inh-1,ssDAF12 agonist,DAX1 inh-2,hcDAF-12 act,Wee1 stabilizer
O=C(O)c1ccc(COc2ccccc2Cl)cc1,–,–,–,–,–,9.1
CCCCNC(=O)C[C@H]1C[C@@]2(C(=O)OC)C(=C[C@H](C(C)C)O[C@@H]2C2CC2)N(CCc2ccc(OC)c(OC)c2)C1=O,–,–,–,·,–,·
CCOC(=O)CNC(=S)N(CCCN1CCCCCC1)Cc1cccs1,–,–,–,–,–,–
COc1ccc(CNC(=O)CNC(=O)CNS(=O)(=O)c2ccc(C)c(C)c2)cc1,–,–,0.9,–,–,·
Cc1[nH]nc(SCC(=O)NC(C)c2ccccc2)c1[N+](=O)[O-] (centres undefined),–,–,–,4.3,–,–
COC(=O)CN1C(=O)N(c2ccccc2)C(N(O)C(=O)Nc2ccccc2)C1(C)C (centres undefined),–,–,–,4.6,–,–
Cc1ccc(C)c(NC(=O)CCC(=O)NNS(=O)(=O)c2ccc(Cl)cc2)c1,–,–,–,–,–,·
CCOC(=O)c1cccc(NC(=O)c2ccccc2C)c1,10.6,–,–,–,–,–
COc1ccc(S(=O)(=O)N2CCOC23CCN(S(=O)(=O)c2c(C)cc(C)cc2C)CC3)cc1,–,–,–,–,–,·
CCc1ccc(NC(=S)N2CCN(C)CC2)cc1,–,–,–,–,–,·
Cc1[nH]n(-c2cccc(Cl)c2)c(=O)c1C=NCC(C)C,–,–,–,4.3,–,–
Brc1ccccc1OCCCn1cnc2ccccc21,11,–,–,–,–,–
Cc1c(C(=O)Nc2cccc(S(=O)(=O)N3CCOCC3)c2)oc2ccc(Br)cc12,–,–,–,–,–,·
COc1ccc(Nc2c(CCc3ccccc3)nc3nc(C)cc(C)n23)cc1,–,–,–,·,–,·
Cc1ccc(C)c(S(=O)(=O)NC(C)C(=O)Nc2ccc(-c3nc4ccccc4s3)cc2)c1 (centres undefined),–,–,–,–,–,–
CC(C)(C)N(NC(=O)NCCCl)C(=O)c1ccccc1Cl,–,–,–,·,–,·
c1ccc2c(c1)Oc1cccc3cccc-2c13,–,–,–,4.3,–,–
O=C(Nc1cccc(F)c1)Nc1ccc2c(c1)CCC2,–,–,–,–,–,·
CCCOc1cccc(C(=O)Nc2ccc(Br)cc2F)c1,10.6,–,–,–,–,–
C[N+](C)(C)CCNC(=O)c1ccccc1,–,4.1,–,·,–,·
O=C(NCC(O)c1ccccc1)c1ccccc1 (centres undefined),–,–,–,4.3,–,–
CS(=O)(=O)N1CCN(c2ccc(NC(=O)c3ccc(Br)o3)cc2)CC1,–,–,–,–,–,–
Cc1cccc(-n2c(O)c(C=Nc3cccc(O)c3)c3ccccc3c2=O)n1,–,–,–,–,–,–
Brc1ccc2nc(-c3ccco3)c(CC3CCCCC3)n2c1,–,–,1.3,·,–,·
COc1ccc(N=C(N)NC(=O)OCc2ccccc2)cc1,–,–,–,·,–,·
SMILES,hgDAF12 agonist,DAX1 inh-1,ssDAF12 agonist,DAX1 inh-2,hcDAF-12 act,Wee1 stabilizer
COc1ccc(NC(=O)N2CCCCC2c2cccnc2)cc1 (centres undefined),11.0,–,–,–,5.6,–
COc1ccc(-c2coc3cc(OC)cc(O)c3c2=O)cc1,–,–,–,5.0,–,–
O=C(NCCSc1c[nH]c2ccccc12)c1ccco1,–,–,–,–,5.9,–
CC(C)N(Cc1ccccc1)C(=O)CN1C(=O)NC2(CCCC2)C1=O,–,4.1,–,–,–,·
NC(=O)CSc1nc2sc(-c3ccccc3)cc2c(=O)n1N,–,–,–,–,–,–
O=c1cc(-c2ccccc2)oc2ccccc12,–,–,–,6.0,–,·
N#C/C(=N\Nc1ccc([N+](=O)[O-])cc1)C(=N)N1CCOCC1,–,–,–,–,–,–
COc1ccc(CC(=O)OCC(=O)Nc2cc(Cl)ccc2C)cc1,–,–,–,–,–,·
Cc1ccccc1S(=O)(=O)NC(=O)C1(C)CCN1C(=O)C/C=C/c1ccccc1 (centres undefined),–,–,–,·,–,·

# From PubChem BioAssay
